Data from PubChem BioAssay AID624202 (National Center for Advancing Translational Sciences (NCATS), 2012).
The whole screen tested about 380,000 compounds, of which about 4,000 (1.1%) were called active. Another 3% or so got no clear call; they are omitted. Calls follow the shape of the dose curve; as a rule, active = well fitted activation curve with a large enough effect; inconclusive = small, poorly fitted or top-dose-only effect; inactive = no such curve, though single readings can be large or run the other way. Many of the other results were omitted from the sample, so actives are more common in it than they were.

Assay: qHTS Assay to Identify Small Molecule Activators of BRCA1 Expression; also: nearly all actives have a fitted effect of over 80% in size
Settings: MCF7-BRCA1-FFLuc reporter, luminescence, 48 h; series mostly up to 46.1 µM; activation: at the top concentration
Source text: Functionally, BRCA1 has been implicated in a wide array of cellular activities, including DNA damage repair, cell-cycle checkpoint control, growth inhibition, apoptosis, transcriptional regulation, chromatin remodeling, protein ubiquitylation, and mammary stem cell self-renewal and differentiation. Reduction in BRCA1 levels is associated with an increase in tumor growth and resistance to anti-estrogenic agents, such as tamoxifen, while an increase in BRCA1 expression leads to cell growth arrest and apoptosis. […] The frequent loss of BRCA1 expression in invasive breast cancers in the absence of somatic mutation has been attributed to numerous mechanisms, including hypermethylation of the BRCA1 promoter, exaggerated ubiquitylation of BRCA1 protein, and improper intracellular localization. […] Basal-like breast cancers (BLBCs) are associated with an aggressive clinical course, resistance to chemotherapy, and typically lack expression of estrogen receptor (ER), progesterone receptor (PR), and epidermal growth factor receptor 2 (HER2). BLBCs account for 10-17% of all breast cancers, have few therapeutic options, and are considered the biggest unmet need in the treatment of breast cancer. Conversely, tumors which maintain expression of functional BRCA1 are almost uniformly luminal type cancers, and are accordingly associated with more indolent clinical courses, responsiveness to endocrine therapies, and improved survival.
As such, it is possible that an increase in BRCA1 expression would enable cellular differentiation and restore tumor suppressor function, resulting in delayed tumor growth and less aggressive, more treatable breast cancers. The long term goal of this proposal is to develop a novel prevention or therapeutic agent for breast cancer patients. To accomplish this goal, the overall objective of this proposal is to access the resources provided by the NIH Molecular Libraries Roadmap Initiative and the Molecular Libraries Probe Production Centers Network (MLPCN) to discover and develop new chemical activator probes that will increase BRCA1 expression and function.
NIH Molecular Libraries Probe Production Network [MLPCN]
NIH Chemical Genomics Center [NCGC]
PI Name: Lisa Harlan-Williams, University of Kansas Medical Center
5microl of MCF7-BRCA1-FFLuc cell suspension (400 cells/microl in phenol-red free MEM) are dispensed into Greiner white solid bottom 1536-well assay plates, yielding a final well density of 2000 cells/well. Plates are incubated for 2 hours at 37 degrees C in 5% humidified CO2 to allow cell attachment. Compounds are then transferred via Kalypsys pin tool equipped with 1536-pin array (10nl slotted pins, V&P Scientific, San Diego, CA). The plates are then incubated at 37 degrees C in 5% humidified CO2 for 48 hours. The NCGC in-house luciferase substrate reagent, Buglite, is then added (2.5microl) and plates incubated for 15 minutes, before being transferred to a ViewLux high-throughput CCD imager (PerkinElmer) wherein single end-point measurements of luminescence are acquired using a clear filter. The positive control compound, genistein, will be pinned into dedicated control columns on each plate, including a 16-point 1:3 titration in duplicate, as well as a 10microM maximum activation control, allowing for the normalization of screening activity. DMSO will be pinned into a separate column as a negative control.
All screening operations will be performed on a fully integrated robotic system (Kalypsys, San Diego, CA) containing one RX-130 and two RX-90 anthropomorphic robotic arms (Staubli, Duncan, SC). Library plates will be screened starting from the lowest and proceeding to the highest concentration. Vehicle-only plates, with DMSO being pin-transferred to columns 5-48, will be inserted uniformly at the beginning and the end of each library in order to monitor and record any shifts in the background, which can be affected by reagent dispensers or loss in enzyme activity over time. […]
Potency is read from the fitted curve at half-maximal effect.

activation, inactive:
COc1ccc(NC(=O)Cn2c(=O)cc(C)c3c(C)nn(-c4cccc(Cl)c4C)c32)cc1OC 6.76%
CC(C)C(=O)Nc1nnc(Sc2ccc(N(C)C)cc2)s1 -16.1%
CCC(=O)N1CCc2cc(CNC(=O)Nc3ccccc3Cl)ccc21 0%
CCOC(=O)c1ccc(NC(=O)c2csc3c2CCCCC3)cc1 34.8%
O=C(c1[nH]ncc1-c1ccc(Cl)cc1)C1CO1 (stereo not drawn) -20%
Cc1ccc(-c2nc(=N)sn2Cc2ccccc2)cc1 0%
CC1=C(C(=O)OCc2ccc(C)cc2)C(c2ccccc2Cl)CC(=O)N1 (stereo not drawn) -3.29%
O=C(Nc1ccccn1)C1CCN(S(=O)(=O)c2ccc3c(c2)OCCO3)CC1 47.3%
Cc1ccc(C)c(N2CCN(C(=O)CN3C(=O)COc4ccc(S(=O)(=O)N5CCCCCC5)cc43)CC2)c1 -8.26%
Cc1nc2c(-c3ccccc3)c(C)nn2c(C)c1CCC(=O)NCCc1ccccc1 -22.8%
CCOc1ccc(OCC)c(NS(=O)(=O)c2ccc3[nH]c(=O)ccc3c2)c1 9%
COc1ccccc1CNC(=O)CCCn1c(=O)c2ccccc2n(CC(=O)Nc2ccc(C)cc2Cl)c1=O -11.4%
COc1cccc(CC(=O)OCC(=O)NCc2ccc3c(c2)OCO3)c1 -10.7%
CSc1cccc(NC(=O)CN2C(=O)CCc3cc(S(=O)(=O)N4CCCCC4)ccc32)c1 -12.1%
C/C(=N\NC(=S)Nc1ccc(C)cc1)c1cc2ccccc2o1 -20.3%
Cc1cccc(NC(=O)CSc2nnc(CCCCCNC(=O)OC(C)(C)C)o2)c1C -6.49%
Oc1ccc(Br)cc1C1C=C(c2ccc3c(c2)OCO3)NC(c2ccc(Cl)cc2)N1 (stereo not drawn) 0%
COc1cc(-c2noc(-c3ccc(N4CCCC4)c([N+](=O)[O-])c3)n2)cc(OC)c1OC 1.9%
CC(=O)N1c2ccc(S(=O)(=O)N3CCCCCC3)cc2CC1C(=O)NCc1ccccc1C (stereo not drawn) -1.06%
C/C=C/NNC(=O)Cc1ccc(OC)cc1 -35.7%
Fc1ccc(COc2cccc(-c3n[nH]c(=S)o3)c2)cc1 0.968%
COC(=O)CC1Oc2ccccc2-n2cc(-c3ccccc3)nc21 (stereo not drawn) -3.85%
OC(Cc1ccc2ccccc2n1)c1ccc(Cl)c(Cl)c1 (stereo not drawn) 91.1%
CN1CCN(/[N+]([O-])=N/Oc2ccc([N+](=O)[O-])cc2[N+](=O)[O-])CC1 -3.67%
COc1ccc(CN(Cc2ccccc2)C(=O)c2ccc(O)cc2)cc1COc1ccc(NC(C)=O)cc1 -5.58%
CC(C)C[C@H](NC(=O)NCCc1ccc(Cl)cc1)C(=O)O -20.5%
CCc1ccccc1NC(=O)Cn1c(=O)n(CC2CCC(C(=O)NCCc3ccccc3)CC2)c(=O)c2ccccc21 (stereo not drawn) 5.1%
Cc1cccc(N2CCN(C(=O)c3oc(=O)c4ccccc4c3-c3ccccc3)CC2)c1C -3.27%
Cc1ccc(-c2nn3c(=O)cc(CN4CCN(S(=O)(=O)c5ccc(Cl)cc5)CC4)nc3s2)cc1 8.18%
O=C(/C=C/c1cn(CC(O)CN2CCc3ccccc32)c2ccccc12)c1ccc(Br)cc1 (stereo not drawn) -51.9%
O=C(CCC(=O)c1cccs1)NC1CCCCCC1 61.2%
COc1ccccc1OCCNC(=O)CCNC(=O)c1ccccc1Cl -0.0194%
CCN(c1cccc(C)c1)S(=O)(=O)c1ccc(-c2coc(C)n2)cc1 7.61%
O=C(c1cnn(-c2ccc(F)cc2)c1-n1cccc1)N1CCN(c2ccc(F)cc2)CC1 -11.3%
COc1cc(OC)c(N(C)C(=O)c2cc3c(=O)oc4ccccc4c3s2)cc1Cl 0.945%
O=[N+]([O-])c1ccc(NC(=S)N2CCN(c3ccccn3)CC2)cc1 -40.3%
CC(C)(C)c1ccc(CN2C(=O)c3ccccc3S2(=O)=O)cc1 69.5%
NS(=O)(=O)c1ccc(CCNC(=O)c2ccc(Cl)cc2[N+](=O)[O-])cc1 -10.3%
COc1ccc2c(c1)c(=O)c(C(=O)c1ccccc1)cn2CC(=O)Nc1ccc2c(c1)OCCO2 1.41%
CCCCCn1c(=O)[nH]c2cc(C(=O)NCCN(C)CCCC)ccc2c1=O -3.6%
O=C(COc1ccc(Cl)cc1)NCCSc1ccccc1 51.9%
CCc1ccc(CNCc2c(C(=O)O)n(Cc3ccc(F)cc3Cl)c3cc(OC)ccc23)cc1 -23.5%
CCc1ccc(NC(=O)Cn2ncn3c(cc4ccccc43)c2=O)cc1 -0.0009%
CN(C)c1ccc(/C=N\Nc2ccc([N+](=O)[O-])cc2[N+](=O)[O-])cc1Cl 4.33%
COc1c(Cl)cc(Cl)cc1C(=O)Nc1cccc2cccnc12 -37.4%
CN(CCOc1ccccc1)C(=O)c1cc(COc2c(F)cccc2F)on1 0%
Brc1ccccc1C1N=C(c2ccccc2)NO1 (stereo not drawn) 42.9%
Cc1ccc(-c2nnc3ccc(SCC(N)=O)nn23)cc1 19.8%
Cc1cc(C(F)(F)F)nc(SCC(=O)Nc2nccs2)n1 0.479%
O=C(COC(=O)c1ccccn1)NNC(=O)c1ccc([N+](=O)[O-])cc1 0.358%
COc1ccc(-c2nc3ccccc3s2)cc1NC(=O)COc1ccccc1C 0%
C(=Nc1ccc(/C=C/c2ccnc3ccccc23)cc1)c1cc2c3c(c1)CCCN3CCC2 5.17%
Cc1nn(C)cc1C(=O)NNC(=S)Nc1ccc(Cl)cc1 0.773%
COCc1nc2ccccc2n1Cc1ccccc1Br -0.381%
COc1ccccc1CNS(=O)(=O)c1cc(C(=O)NCc2ccccn2)c(Cl)cc1Cl 2.04%
CCN(CC)S(=O)(=O)c1ccc(C(=O)N=c2sc3cccc(OC)c3n2C)cc1 1.52%
CN(c1ccccc1)S(=O)(=O)c1ccc(C(=O)NCCc2ccccc2)cc1 95.3%
Nc1nc(COC(=O)CCC(=O)c2ccc(Cl)cc2)nc(Nc2ccccc2)n1 0.774%
S=C(Nc1ccc(Br)cc1)NC1CCN(Cc2ccccc2)CC1 5.12%
O=C(O)/C=C/C(=O)NNc1ccc([N+](=O)[O-])cc1 0%
O=C(CNC(=O)c1ccco1)NNC(=O)c1ccc(Br)cc1 -2.34%
COc1ccccc1CNc1nccn(-c2ccc(F)cc2)c1=O 8.06%
CSc1n[nH]c(-c2ccco2)n1 5.48%
CCCCn1c(CNC(=O)C23CC4CC(CC(C4)C2)C3)nnc1SCC(=O)Nc1ccc(C)cc1 -13.4%
CC(=O)Nc1cccc(NC(=O)CSc2nccn2Cc2ccc(F)cc2)c1 4.89%
O=C(Cc1cccc2ccccc12)NNC(=O)Nc1ccc(Cl)cc1 0%
CCN(CC)S(=O)(=O)c1ccc2c(c1)c(=O)c(C(=O)N1CCN(c3cccc(Cl)c3)CC1)cn2C 1.45%
Cc1cc(NC(=O)Nc2c[nH]c(=O)[nH]c2=O)ccc1Br 10%
CCC(C)N(c1ccc(/C=C/c2ccnc3ccccc23)cc1)C(C)CC (stereo not drawn) 3.42%
COc1ccc(-c2cc(-c3ccccc3)nc3c2COc2ccc(Cl)cc2-3)cc1 13.1%
CC(C)c1ccc(OCC(O)CN2CCN(c3ccccn3)CC2)cc1 (stereo not drawn) 2.11%
CCOc1ccc(CCNC(=O)CN(c2ccc(C)cc2)S(=O)(=O)N(C)C)cc1OCC -3.76%
CCC(=O)N1N=C(c2ccc(OC)cc2)CC1c1cn(-c2ccccc2)nc1-c1cccs1 (stereo not drawn) 6.03%
COc1ccc(Cl)cc1NC(=O)CSc1nc(-c2cccs2)cc(C(F)(F)F)n1 -14.4%
COc1cc2nc(Cl)nc(NC3CC3)c2cc1OC 0%
COc1ccccc1CCNC(=O)c1cccn1-c1nnc(N2CCCCC2)s1 -17%
O=C(COC(=O)c1ccco1)Nc1ccc(Cl)cn1 -5.28%
CCn1cc2nc(SCc3cccc(F)c3)n(CCc3ccccc3)c(=O)c2n1 -31.5%
CCCN1CN=C(NS(=O)(=O)c2ccc(NC(C)=O)cc2)NC1 12.3%
CC1=C(C(=O)Nc2ccccc2)C(c2ccc(C)cc2)n2nc(SCc3ccccc3C)nc2N1 (stereo not drawn) 34.1%
CC(=O)Nc1cccc(/C(C)=N/NC(=O)c2c(-c3ccccc3Cl)noc2C)c1 -35.1%
N#Cc1nc(/C=C/c2ccc(F)cc2)oc1NCc1ccc(F)cc1 4.74%
COc1cc(OC)c(C(=O)NNC(=O)c2ccccc2-n2cccc2)cc1OC -4.17%
CC(C)c1ccc(NC(=O)Cn2c3ncccc3c(=O)n2-c2ccccc2)cc1 0%
O=C(Nc1cccc(F)c1)[C@@H]1CCCN1 -1.33%

Potency, active:
C/C(=N\Nc1cccc(C(=O)O)c1)c1ccc2c(c1)Nc1ccccc1S2 7.08 µM
CCc1nnc(NC(=O)/C=C/c2ccc(C)o2)s1 11.2 µM
CCN(CC)c1ccc(C(=O)OCC(=O)c2ccco2)cc1 8.91 µM
COCC1CCCCN1C(=O)c1cc(COc2ccc(C)c(C)c2)on1 (stereo not drawn) 11.2 µM
O=C(NCc1ccccn1)c1cc(-c2ccccc2Cl)on1 10 µM
C/C(=N/NC(=O)c1ccc(NC(=O)c2ccc(F)cc2)cc1)c1ccccc1 12.6 µM
O=C(CSc1ccccc1)Nc1ccc(NC(=O)c2ccco2)cc1 11.2 µM
CSc1ccc(/C=C/C(=O)NC23CC4CC(CC(C4)C2)C3)cc1 11.2 µM
COc1cccc(CNC(=O)c2n[nH]c3ccccc23)c1 11.2 µM
CC(=O)c1cccc(NC(=O)Nc2ccc(C)cc2)c1 14.1 µM
COc1cc(SC)ccc1C(=O)NCCOc1ccccc1Cl 7.94 µM
O=C(Nc1ccc2nccnc2c1)c1ccco1 10 µM
COC(=O)c1ccc(CSc2nncn2C)cc1 10 µM
Nc1cc(N)nc(SCc2cccc(F)c2)n1 12.6 µM
Cc1cc(/C=C2/SC(=O)N(CC(=O)OC(C)C)C2=O)c(C)n1C 2.51 µM
O=C(/C=C/c1ccc(N2CCOCC2)cc1)c1ccccc1 3.16 µM
Cn1ccc(NC(=O)Nc2ccc(Cl)cc2)n1 7.08 µM
CC(C)(C)NC(=O)Cn1nnc(-c2ccccc2Cl)n1 12.6 µM
Cc1ccccc1-n1c(C)cc(/C=C2\NC(=O)NC2=O)c1C 10 µM
COc1ccc(C2=Nc3cc(C)ccc3OC2)cc1 11.2 µM
O=C(Nc1ccc(Cl)cn1)c1cnn2cccnc12 6.31 µM
C=CCNC(=O)c1cc(-c2ccccc2O)on1 5.62 µM
O=C(Nc1ccc(C(=O)NCc2ccccc2Cl)cc1)C1=CSCCO1 11.2 µM
